From PubChem BioAssay AID1508601 (ICCB-Longwood Screening Facility, Harvard Medical School, 2020)
Among all 5,700 compounds or so, about 85 (1%) were called active. The sample holds actives, similar compounds and a random draw of the others, so the mix is not that of the screen. Rule as the data show it: active = p53-positive nuclei above about 36% (passing the limit was not always enough); inactive = the rest.

Key:
[1] = nuclear p53 accumulation, HPV+ cells – imaging, p53-positive nuclei imaging, 24 h, 48 h (AID 1508601); details: 24/48 h
[2] = target: Cellular tumor antigen p53 (Homo sapiens) (UniProt P04637); experiment: as above; details: 24/48 h, stronger effect = higher value
[3] = measured here: cell number at 24 h, Library stock concentration: 10 mM
[4] = measured here: cell number at 24 h, concentration not given here
[5] = measured here: cell number at 48 h, Library stock concentration: 10 mM
[6] = measured here: cell number at 48 h, concentration not given here
[7] = Library stock concentration: 10 mM
[8] = measured here: p53 positive nuclei at 24 h, Library stock concentration: 10 mM
[9] = measured here: p53 positive nuclei at 24 h, concentration not given here
[10] = measured here: cell number at 24 h, Library stock concentration: 3.33 mM
[11] = measured here: cell number at 48 h, Library stock concentration: 3.33 mM
[12] = Library stock concentration: 3.33 mM
[13] = measured here: p53 positive nuclei at 24 h, Library stock concentration: 3.33 mM

Chain of Cellular tumor antigen p53 (Homo sapiens) (P04637 whole entry, looked up): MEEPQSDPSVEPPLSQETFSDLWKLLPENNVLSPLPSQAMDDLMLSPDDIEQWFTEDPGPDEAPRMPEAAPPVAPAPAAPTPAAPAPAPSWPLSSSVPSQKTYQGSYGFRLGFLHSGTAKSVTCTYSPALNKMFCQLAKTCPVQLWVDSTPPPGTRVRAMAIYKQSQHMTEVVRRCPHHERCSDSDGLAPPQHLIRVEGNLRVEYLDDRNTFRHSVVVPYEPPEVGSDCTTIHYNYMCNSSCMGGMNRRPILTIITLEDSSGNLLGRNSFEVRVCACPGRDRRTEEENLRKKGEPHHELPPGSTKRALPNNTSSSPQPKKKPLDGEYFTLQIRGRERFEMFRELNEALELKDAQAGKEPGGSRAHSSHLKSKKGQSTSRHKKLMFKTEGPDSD

CC[n+]1c(-c2ccccc2)c2cc(N)ccc2c2ccc(N)cc21
nuclei count, normalised ([1]; measured here: cell number at 24 h, Library stock concentration: 500 nM): 102% | nuclei count, normalised ([1]; measured here: cell number at 24 h, Library stock concentration: 1.5 uM): 108% | nuclei count, normalised ([1]; measured here: cell number at 24 h, Library stock concentration: 4.6 uM): 106% | nuclei count, normalised ([1]; measured here: cell number at 24 h, Library stock concentration: 13.7 uM): 111% | nuclei count, normalised ([1]; measured here: cell number at 24 h, Library stock concentration: 41 uM): 111% | nuclei count, normalised ([1]; measured here: cell number at 24 h, Library stock concentration: 123 uM): 102% | nuclei count, normalised ([1]; measured here: cell number at 24 h, Library stock concentration: 370 uM): 117% | nuclei count, normalised ([1]; measured here: cell number at 24 h, Library stock concentration: 1.111 mM): 107% | nuclei count, normalised ([1]; measured here: cell number at 24 h, Library stock concentration: 3.333 mM): 105% | nuclei count, normalised [1, 3]: 83.1% | nuclei count, normalised [1, 4]: 104% | nuclei count, normalised ([1]; measured here: cell number at 48 h, Library stock concentration: 500 nM): 104% | nuclei count, normalised ([1]; measured here: cell number at 48 h, Library stock concentration: 1.5 uM): 109% | nuclei count, normalised ([1]; measured here: cell number at 48 h, Library stock concentration: 4.6 uM): 106% | nuclei count, normalised ([1]; measured here: cell number at 48 h, Library stock concentration: 13.7 uM): 109% | nuclei count, normalised ([1]; measured here: cell number at 48 h, Library stock concentration: 41 uM): 109% | nuclei count, normalised ([1]; measured here: cell number at 48 h, Library stock concentration: 123 uM): 99.5% | nuclei count, normalised ([1]; measured here: cell number at 48 h, Library stock concentration: 370 uM): 104% | nuclei count, normalised ([1]; measured here: cell number at 48 h, Library stock concentration: 1.111 mM): 99.7% | nuclei count, normalised ([1]; measured here: cell number at 48 h, Library stock concentration: 3.333 mM): 98.5% | nuclei count, normalised [1, 5]: 75.3% | nuclei count, normalised [1, 6]: 97.4% | p53-positive nuclei, normalised ([2]; Library stock concentration: 500 nM): 0.0282% (inactive) | p53-positive nuclei, normalised ([2]; Library stock concentration: 1.5 uM): 0.101% (inactive) | p53-positive nuclei, normalised ([2]; Library stock concentration: 4.6 uM): -0.0128% (inactive) | p53-positive nuclei, normalised ([2]; Library stock concentration: 13.7 uM): -0.0168% (inactive) | p53-positive nuclei, normalised ([2]; Library stock concentration: 41 uM): 0.329% (inactive) | p53-positive nuclei, normalised ([2]; Library stock concentration: 123 uM): 3.12% (inactive) | p53-positive nuclei, normalised ([2]; Library stock concentration: 370 uM): 7.73% (inactive) | p53-positive nuclei, normalised ([2]; Library stock concentration: 1.111 mM): 12.2% (inactive) | p53-positive nuclei, normalised ([2]; Library stock concentration: 3.333 mM): 19.5% (inactive) | p53-positive nuclei, normalised [2, 7]: 103% (active) | p53-positive nuclei, normalised ([2]; concentration not given here): 34.3% (inactive) | p53-positive nuclei, normalised ([2]; measured here: p53 positive nuclei at 24 h, Library stock concentration: 500 nM): 0.0668% | p53-positive nuclei, normalised ([2]; measured here: p53 positive nuclei at 24 h, Library stock concentration: 1.5 uM): 0.166% | p53-positive nuclei, normalised ([2]; measured here: p53 positive nuclei at 24 h, Library stock concentration: 4.6 uM): -0.00293% | p53-positive nuclei, normalised ([2]; measured here: p53 positive nuclei at 24 h, Library stock concentration: 13.7 uM): -0.0711% | p53-positive nuclei, normalised ([2]; measured here: p53 positive nuclei at 24 h, Library stock concentration: 41 uM): 0.21% | p53-positive nuclei, normalised ([2]; measured here: p53 positive nuclei at 24 h, Library stock concentration: 123 uM): 1.53% | p53-positive nuclei, normalised ([2]; measured here: p53 positive nuclei at 24 h, Library stock concentration: 370 uM): 4.81% | p53-positive nuclei, normalised ([2]; measured here: p53 positive nuclei at 24 h, Library stock concentration: 1.111 mM): 11.9% | p53-positive nuclei, normalised ([2]; measured here: p53 positive nuclei at 24 h, Library stock concentration: 3.333 mM): 38.2% | p53-positive nuclei, normalised [2, 8]: 127% | p53-positive nuclei, normalised [2, 9]: 45.3%

CCCCC/C=C\C/C=C\C/C=C\C/C=C\CCCC(=O)N[C@H](C)COP(=O)(O)O
nuclei count, normalised [1, 4]: 107% | nuclei count, normalised [1, 6]: 103% | p53-positive nuclei, normalised ([2]; concentration not given here): 0.124% (inactive) | p53-positive nuclei, normalised [2, 9]: -0.0345%

N#CC(OC1OC(COC2OC(CO)C(O)C(O)C2O)C(O)C(O)C1O)c1ccccc1 (centres undefined)
nuclei count, normalised [1, 10]: 95.4% | nuclei count, normalised [1, 11]: 89.1% | p53-positive nuclei, normalised [2, 12]: 0.141% (inactive) | p53-positive nuclei, normalised [2, 13]: -0.0206%

Cc1ccc(-n2nccn2)c(C(=O)N2CCN(c3nc4cc(Cl)ccc4o3)CCC2C)c1 (centres undefined)
nuclei count, normalised [1, 10]: 71.4% | nuclei count, normalised [1, 11]: 76.4% | p53-positive nuclei, normalised [2, 12]: 0.0905% (inactive) | p53-positive nuclei, normalised [2, 13]: -0.163%

c1cc(N2CCNCC2)c2cnccc2c1
nuclei count, normalised [1, 4]: 95.9% | nuclei count, normalised [1, 6]: 98.3% | p53-positive nuclei, normalised ([2]; concentration not given here): -0.118% (inactive) | p53-positive nuclei, normalised [2, 9]: -0.041%

CN(C)C(=S)SSC(=S)N(C)C
nuclei count, normalised [1, 4]: 35.4% | nuclei count, normalised [1, 6]: 24.2% | p53-positive nuclei, normalised ([2]; concentration not given here): 90.3% (active) | p53-positive nuclei, normalised [2, 9]: 108%

Cc1sc2c(c1C)C(c1ccc(Cl)cc1)=NC(CC(=O)Nc1ccc(O)cc1)c1nnc(C)n1-2 (centres undefined)
nuclei count, normalised ([1]; measured here: cell number at 24 h, Library stock concentration: 80 uM): 110% | nuclei count, normalised ([1]; measured here: cell number at 24 h, Library stock concentration: 400 uM): 120% | nuclei count, normalised ([1]; measured here: cell number at 24 h, Library stock concentration: 2 mM): 113% | nuclei count, normalised [1, 10]: 119% | nuclei count, normalised [1, 3]: 114% | nuclei count, normalised ([1]; measured here: cell number at 48 h, Library stock concentration: 80 uM): 108% | nuclei count, normalised ([1]; measured here: cell number at 48 h, Library stock concentration: 400 uM): 119% | nuclei count, normalised ([1]; measured here: cell number at 48 h, Library stock concentration: 2 mM): 111% | nuclei count, normalised [1, 11]: 117% | nuclei count, normalised [1, 5]: 109% | p53-positive nuclei, normalised ([2]; Library stock concentration: 80 uM): 0.0544% (inactive) | p53-positive nuclei, normalised ([2]; Library stock concentration: 400 uM): 0.0288% (inactive) | p53-positive nuclei, normalised ([2]; Library stock concentration: 2 mM): 3.49% (inactive) | p53-positive nuclei, normalised [2, 12]: 3.67% (inactive) | p53-positive nuclei, normalised [2, 7]: 9.67% (inactive) | p53-positive nuclei, normalised ([2]; measured here: p53 positive nuclei at 24 h, Library stock concentration: 80 uM): 0.123% | p53-positive nuclei, normalised ([2]; measured here: p53 positive nuclei at 24 h, Library stock concentration: 400 uM): 0.712% | p53-positive nuclei, normalised ([2]; measured here: p53 positive nuclei at 24 h, Library stock concentration: 2 mM): 19.6% | p53-positive nuclei, normalised [2, 13]: 10.4% | p53-positive nuclei, normalised [2, 8]: 46.6%

Cc1sc2c(c1C)C(c1ccc(Cl)cc1)=NC(CC(N)=O)c1nnc(C)n1-2 (centres undefined)
nuclei count, normalised ([1]; measured here: cell number at 24 h, Library stock concentration: 46 uM): 103% | nuclei count, normalised ([1]; measured here: cell number at 24 h, Library stock concentration: 278 uM): 99.7% | nuclei count, normalised ([1]; measured here: cell number at 24 h, Library stock concentration: 1.67 mM): 85.4% | nuclei count, normalised [1, 10]: 123% | nuclei count, normalised [1, 3]: 90.1% | nuclei count, normalised ([1]; measured here: cell number at 48 h, Library stock concentration: 46 uM): 106% | nuclei count, normalised ([1]; measured here: cell number at 48 h, Library stock concentration: 278 uM): 102% | nuclei count, normalised ([1]; measured here: cell number at 48 h, Library stock concentration: 1.67 mM): 87.7% | nuclei count, normalised [1, 11]: 122% | nuclei count, normalised [1, 5]: 84.3% | p53-positive nuclei, normalised ([2]; Library stock concentration: 46 uM): -0.111% (inactive) | p53-positive nuclei, normalised ([2]; Library stock concentration: 278 uM): 0.158% (inactive) | p53-positive nuclei, normalised ([2]; Library stock concentration: 1.67 mM): 12.8% (inactive) | p53-positive nuclei, normalised [2, 12]: 3.31% (inactive) | p53-positive nuclei, normalised [2, 7]: 25.8% (inactive) | p53-positive nuclei, normalised ([2]; measured here: p53 positive nuclei at 24 h, Library stock concentration: 46 uM): -0.0163% | p53-positive nuclei, normalised ([2]; measured here: p53 positive nuclei at 24 h, Library stock concentration: 278 uM): 0.11% | p53-positive nuclei, normalised ([2]; measured here: p53 positive nuclei at 24 h, Library stock concentration: 1.67 mM): 27% | p53-positive nuclei, normalised [2, 13]: 12.7% | p53-positive nuclei, normalised [2, 8]: 46.3%
